This note sets out measurements from PubChem BioAssay AID651946 (Broad Institute, 2012).

SMILES strings stand for the structures. Entries with a potency or affinity are not part of this list. Values without a mark were called inactive.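 Rule for the calls: active = toxic compound whose fitted half-effect dose of signal loss is at most twice its top tested dose; inconclusive = flat fit losing 30 to 70% signal, or poor fit; inactive = the rest.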

The assay in a line: cytotoxicity in HeLa cells, dose response, cytotoxicity control, cell-based, plate reader, dry powder (AID 651946). The settings on record: HeLa viability, ATP luminescence (CellTiter-Glo), 48 h; series mostly up to 26 µM; activity change, negative = cytotoxicity: at the top concentration. On the technique in general: Cellular ATP, detected with luciferase, serves as a proxy for viable cell number.
Take `FC(F)(F)c1cccc(-c2nnc(SCc3ccccc3)o2)c1`: the “activity change, negative = cytotoxicity” value was 6.67%.
For `N#Cc1ccc(-c2nnc(SCc3ccccc3)o2)cc1`, the “activity change, negative = cytotoxicity” value was -16.1%.
The same measure for `c1ccc(CSc2nnc(-c3ccncc3)o2)cc1`: 7.89%; for `Cc1nnc(SCc2ccccc2)o1`: -5.66%; for `c1ccc(CCc2nnc(-c3ccccc3)o2)cc1`: 13% [at 12 µM].
The same measure for `COc1cccc(-c2nnc(SCc3ccccc3)o2)c1`: -3.27%.
Take `N#Cc1cccc(-c2nnc(SCc3ccccc3)o2)c1`: the “activity change, negative = cytotoxicity” value is 22.6%.
Under `Clc1ccc(-c2nnc(SCc3cn(Cc4ccccc4)nn3)o2)cc1` stands 2.21%; under `FC(F)(F)CNCCSc1nnc(-c2ccccc2)o1`, -5.52%; under `Cc1ccccc1CSc1nnc(-c2ccccc2)o1`, 0.598%.
Under `c1ccc(-c2nnc(SCc3ccccn3)o2)cc1` stands -1.07%; under `c1ccc(CNc2nnc(-c3ccccc3)o2)cc1`, 11.4%.
Under `c1ccc(CSc2nnc(C3CCCCC3)o2)cc1` stands 8.12%; under `c1ccc(-n2cc(CSc3nnc(C4CCC4)o3)nn2)cc1`, -13.6%; under `Fc1cccc(CSc2nnc(-c3ccccc3)o2)c1`, -0.479%.
Turning to `Brc1ccc(CSc2nnc(-c3ccccc3)o2)cc1`, the “activity change, negative = cytotoxicity” value is -1.08%.
The same measure for `c1ccc(CSc2nnc(-c3ccncc3)o2)nc1`: 8.34%.
On to `FC(F)(F)c1ccccc1-c1nnc(SCc2ccccc2)o1`, for which the “activity change, negative = cytotoxicity” value is -7.47%.
On to `CS(=O)(=O)c1cccc(CSc2nnc(-c3ccccc3)o2)c1`, for which the “activity change, negative = cytotoxicity” value is -5.96%.
For `CS(=O)(=O)c1ccc(CSc2nnc(-c3ccccc3)o2)cc1`, the “activity change, negative = cytotoxicity” value is 5.79%.
On to `Brc1cccc(-c2nnc(SCc3ccccn3)o2)c1`, for which the “activity change, negative = cytotoxicity” value was -15.3%.
The same measure for `COc1ccc(-c2nnc(SCc3ccccn3)o2)cc1`: -23.8%.
Under `CCSc1nnc(-c2ccccc2)o1` stands -0.855%.
Take `Fc1ccc(CSc2nnc(-c3cccnc3)o2)cc1`: the “activity change, negative = cytotoxicity” value is 12.1%.
With `N#Cc1ccccc1CSc1nnc(-c2ccccc2)o1`, the “activity change, negative = cytotoxicity” value is 2.07%.
As for `c1ccc(CSc2nnc(C3CCCC3)o2)cc1`, the “activity change, negative = cytotoxicity” value is -9.51%.
With `c1ccc(CSc2nnc(-c3ccc(-c4ccccc4)cc3)o2)cc1`, the “activity change, negative = cytotoxicity” value is -7.34%.
Under `c1ccc(CSc2nnc(Cc3ccccc3)o2)cc1` stands 10.3%; under `COc1ccc(CSc2nnc(-c3ccc(Cl)cc3)o2)nc1`, -4.32%; under `COc1ccccc1-c1nnc(SCc2ccccn2)o1`, -18.6%.
Under `c1ccc(-c2nnc(SCCC3OCCCO3)o2)cc1` stands 1.39%; under `FC1(F)CN(CCSc2nnc(-c3ccccc3)o2)C1`, 0.959%.
The same measure for `FC(F)(F)c1ccccc1CSc1nnc(-c2ccccc2)o1`: -7.53%; for `Cc1ccc(CSc2nnc(-c3ccccc3)o2)cc1`: 9.57%.
`c1ccc(-c2nnc(SCCN3CCOCC3)o2)cc1`: the “activity change, negative = cytotoxicity” value was -3.35%.
Under `[O-][n+]1ccccc1CSc1nnc(-c2ccccc2)o1` stands 5.5%.
Under `Fc1ccc(-c2nnc(SCc3cn(-c4ccccc4)nn3)o2)cc1` stands -16%.
